Molecules are shown by their SMILES. Records with an inconclusive call do not appear. Unmarked numbers belong to inactive results. Calls of active or inactive are those of the source. Unless noted, calls come from the whole dose curve; as a rule, active = well fitted curve in the direction sought with a large enough effect in the repeat runs; inconclusive = weak or mixed curves; inactive = no such curve, though single readings can be large; an effect the other way counts as inactive or inconclusive.

Experiment [1] is described as follows: qHTS assay to identify small molecule agonists of the RXR signaling pathway - cell viability counter screen (AID 1159529). Note: series mostly up to about 77 µM; nearly all actives have a fitted effect of over 50% in size. The method, boiled down:
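RXR-alpha-UAS-bla HEK 293T cells in medium with 2% charcoal-stripped FBS were pre-incubated 5 hr, then compound-treated 16 hr at 37 C. Viability was read by CellTiter-Glo luminescence in the same wells as the beta-lactamase assay, with tetraoctyl ammonium bromide as positive control.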

A short description of experiment [2]: qHTS assay to identify small molecule antagonists of the retinoid acid receptor (RAR) signaling pathway - cell viability counter screen (AID 1159551). Note: nearly all actives have a fitted effect of over 35% in size. The method, boiled down: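 ATP-based viability, C3RL4 cells, 6 h at 37 C with 1 uM final retinol co-added after compound; luminescence read 30 min post CellTiter-Glo, RT.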
Experiment [3] in a line: qHTS assay to identify small molecule agonists of the retinoic acid receptor (RAR) signaling pathway (AID 1159553). Note: potency is the fitted concentration of half-maximal effect. Put shortly: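 Quantitative high-throughput format: the Tox21 10K library was tested on C3RL4 RARE-luciferase cells for 6 hr at 37 C and 5% CO2, with luminescence measured after a 30 min room-temperature reagent step.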
Experiment [4] in a line: qHTS assay to identify small molecule antagonists of the constitutive androstane receptor (CAR) signaling pathway - cell viability counter screen (AID 1224837). Note: series mostly up to about 92 µM; nearly all actives have a fitted effect of over 45% in size. Put shortly:
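Cells are seeded, rested 4 hr at 37 C/5% CO2, dosed with compound (15-point series) and 50 nM CITCO, incubated a further 23 hr, and then CellTiter-Fluor reagent is added before fluorescence is read. The line is HepG2 with stable hCAR and CYP2B6-2.2kb.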

Experiment [5] has as its target Nuclear receptor subfamily 1 group I member 3 (Homo sapiens) (UniProt Q14994). Briefly: qHTS assay to identify small molecule antagonists of the constitutive androstane receptor (CAR) signaling pathway (AID 1224838).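 Note: HepG2 cells stably expressing hCAR with CYP2B6 luciferase reporter stimulated by CITCO; nearly all actives have a fitted effect of over 40% in size.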 Put shortly:
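Luminescence from a CYP2B6-2.2kb promoter reporter in hCAR-expressing HepG2 cells reflects CAR signaling. Cells received compounds at 15 concentrations and 50 nM CITCO (final), then incubated 24 h at 37 C/5% CO2.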

Experiment [6] shares this target. In words: qHTS assay to identify small molecule agonists of the constitutive androstane receptor (CAR) signaling pathway (AID 1224839). For activation: series mostly up to about 92 µM. Note: nearly all actives have a fitted effect of over 15% in size. Note: potency is the fitted concentration of half-maximal effect. The method, boiled down: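 HepG2 cells stably co-transfected with hCAR and a CYP2B6-2.2kb luciferase reporter; compounds at 15 concentrations with 0.75 uM PK11195 present. After 24 hr at 37 C, luciferase read by ONE-Glo luminescence.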

A short description of experiment [7]: qHTS assay to identify small molecule antagonists of the estrogen related receptor signaling pathway with the pleiotropic PPARgamma coactivator (PGC) from Tox21 10K library - cell viability counter screen (AID 1224840; active = well fitted cell-killing curve with a large enough effect in the repeat runs, not every such curve was filed as active; note: nearly all actives have a fitted effect of over 40% in size). Put shortly: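 Cell viability is measured by CellTiter-Fluor fluorescence in PGC/ERR cells that receive compounds after a 6-hour attachment period and are then incubated 17.5 hours at 37 C.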

Experiment [8] is described as follows: qHTS assay to identify small molecule agonists of the estrogen related receptor signaling pathway with the pleiotropic PPARgamma coactivator (PGC) from Tox21 10K library (AID 1224842). Note: nearly all actives have a fitted effect of over 15% in size. Put shortly: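 PGC/ERR reporter cell line, 2,000 cells per well, incubated 6 h at 37 C before 23 nL compound in DMSO was added. After 18 h at 37 C, One-Glo luminescence read following 30 min at room temperature.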

A short description of experiment [9]: qHTS assay to identify small molecule antagonists of the retinoic acid receptor (RAR) signaling pathway (AID 1159552; note: nearly all actives have a fitted effect of over 50% in size). The method, boiled down:
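Retinol signaling pathway inhibitors screened in C3RL4 RARE-luciferase reporter cells seeded overnight at 37 C, then compounds added with 1 uM (final) retinol as pathway substrate. After 6 hr at 37 C, luciferase luminescence read after 30 min at room temperature.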

Experiment [10] has as its target Luciferin 4-monooxygenase (Photinus pyralis) (UniProt P08659). In words: qHTS assay to identify small molecule inhibitors of firefly luciferase (AID 1224835). Note: nearly all actives have a fitted effect of over 25% in size. Note: potency is the fitted concentration of half-maximal effect. The method, boiled down:
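Biochemical qHTS: compounds run as interplate titrations against purified firefly enzyme, with D-luciferin and ATP each at its KM concentration. Light output recorded by CCD imaging.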

Experiment [11] in a line: qHTS assay to identify small molecule agonists of the constitutive androstane receptor (CAR) signaling pathway - cell viability counter screen (AID 1224836). Note: series mostly up to about 92 µM; nearly all actives have a fitted effect of over 45% in size. Put shortly: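 HepG2 cells stably carrying hCAR and a CYP2B6-2.2kb reporter; 15-concentration compounds plus PK11195 (final 0.75 uM), 23 hr at 37 C/5% CO2. Viability read by CellTiter-Fluor fluorescence.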
Experiment [12] deals with Retinoic acid receptor RXR-alpha (Homo sapiens) (UniProt P19793). In words: qHTS assay to identify small molecule agonists of the RXR signaling pathway (AID 1159527; calls by dose curve; note: nearly all actives have a fitted effect of over 35% in size). The method, boiled down:
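GeneBLAzer RXR-alpha-UAS-bla HEK 293T cells in 2% charcoal-stripped FBS medium were exposed to compounds for 16 hr at 37 C in agonist mode. Beta-lactamase reporter read as 460/530 nm FRET ratio after 2 hr substrate loading.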

Experiment [13] is described as follows: qHTS assay to identify small molecule antagonists of the estrogen related receptor signaling pathway with the pleiotropic PPARgamma coactivator (PGC) from Tox21 10K library (AID 1224841; call rule not given here; note: series mostly up to about 92 µM; actives are mostly falling curves and most rising ones were filed inactive; nearly all actives have a fitted effect of over 50% in size). Put shortly:
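Cells stably carrying the PGC/ERR reporter, seeded at 2,000 per well, received pin-transferred compounds 6 h post-plating. Exposure lasted 18 h at 37 C. Signal: One-Glo luminescence.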

Experiment [14] in a line: qHTS assay to identify small molecule antagonists of the estrogen related receptor (ERR) signaling pathway from Tox21 library - cell viability counter screen (AID 1224834). Note: nearly all actives have a fitted effect of over 30% in size. Note: potency is the fitted concentration of half-maximal effect. Put shortly:
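Compounds in DMSO were pinned onto ERR cells that had been incubated for 6 h, and the plates were held at 37 C for 17.5 h. CellTiter-Fluor reagent was then added and fluorescence was measured after 30 min.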
% is set by controls: 0 for no effect and ±100 for the full control effect.

Chain of Retinoic acid receptor RXR-alpha (Homo sapiens) (P19793 whole entry, looked up): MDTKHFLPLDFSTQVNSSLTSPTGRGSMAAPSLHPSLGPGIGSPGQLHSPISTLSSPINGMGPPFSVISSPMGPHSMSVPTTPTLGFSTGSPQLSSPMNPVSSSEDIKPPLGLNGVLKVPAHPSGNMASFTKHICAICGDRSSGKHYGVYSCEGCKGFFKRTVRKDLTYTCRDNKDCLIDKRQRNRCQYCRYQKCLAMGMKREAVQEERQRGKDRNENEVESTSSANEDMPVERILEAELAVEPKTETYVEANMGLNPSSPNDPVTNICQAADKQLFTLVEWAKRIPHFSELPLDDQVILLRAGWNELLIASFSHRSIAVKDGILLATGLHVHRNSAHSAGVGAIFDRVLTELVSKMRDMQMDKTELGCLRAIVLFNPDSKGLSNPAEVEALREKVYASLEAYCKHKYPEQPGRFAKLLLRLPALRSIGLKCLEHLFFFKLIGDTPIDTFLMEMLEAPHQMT
Chain of Luciferin 4-monooxygenase (Photinus pyralis) (P08659 whole entry, looked up): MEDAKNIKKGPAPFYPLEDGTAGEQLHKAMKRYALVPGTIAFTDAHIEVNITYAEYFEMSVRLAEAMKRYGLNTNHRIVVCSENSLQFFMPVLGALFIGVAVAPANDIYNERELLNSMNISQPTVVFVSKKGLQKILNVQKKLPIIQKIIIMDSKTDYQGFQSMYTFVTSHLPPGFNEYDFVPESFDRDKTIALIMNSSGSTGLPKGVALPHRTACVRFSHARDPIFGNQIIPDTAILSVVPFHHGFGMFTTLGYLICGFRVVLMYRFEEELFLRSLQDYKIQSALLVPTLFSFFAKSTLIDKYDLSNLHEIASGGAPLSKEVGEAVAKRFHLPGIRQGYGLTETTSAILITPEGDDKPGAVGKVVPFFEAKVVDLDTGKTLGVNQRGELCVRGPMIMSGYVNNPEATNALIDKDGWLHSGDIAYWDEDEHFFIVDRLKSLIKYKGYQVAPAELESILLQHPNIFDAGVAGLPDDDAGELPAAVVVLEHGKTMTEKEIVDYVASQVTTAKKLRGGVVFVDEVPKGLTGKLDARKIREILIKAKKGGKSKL
Chain of Nuclear receptor subfamily 1 group I member 3 (Homo sapiens) (Q14994 whole entry, looked up): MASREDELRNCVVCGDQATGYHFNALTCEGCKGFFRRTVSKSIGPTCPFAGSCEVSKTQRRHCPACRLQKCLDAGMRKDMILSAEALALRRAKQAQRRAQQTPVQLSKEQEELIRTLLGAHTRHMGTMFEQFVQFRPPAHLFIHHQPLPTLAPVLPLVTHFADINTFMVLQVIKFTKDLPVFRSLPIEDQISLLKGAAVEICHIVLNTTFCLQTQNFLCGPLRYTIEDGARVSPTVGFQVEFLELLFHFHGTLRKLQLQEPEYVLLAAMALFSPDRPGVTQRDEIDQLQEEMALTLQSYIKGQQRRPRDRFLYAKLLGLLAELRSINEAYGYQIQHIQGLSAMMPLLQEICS

Turning to `O=[N+]([O-])c1ccc2ncccc2c1`, the Potency entry in experiment [1], in experiment [2], in experiment [3], in experiment [4], in experiment [5] and in [6] was “inactive” each time. Besides, the Potency result in [7] and in [8] was “inactive” throughout.

Regarding `CC(=O)OCC(C)C`, the Potency entry in [1], in experiment [2], in experiment [9], in experiment [3], in experiment [10] and in experiment [11] was “inactive” each time. Besides, the Potency result in experiment [4], in experiment [5], in experiment [6] and in [7] was “inactive” throughout.

Consider `CN=C(N)NC(=O)Nc1c(C)cccc1C`, for which the Potency entry in [12], in experiment [2], in experiment [10], in experiment [11], in experiment [4] and in [5] was “inactive” in each case. The Potency result in [6], in experiment [7], in [13] and in experiment [8] was “inactive” throughout.

With `Cc1cc([N+](=O)[O-])ccc1N`, the Potency entry in [1], in experiment [2], in [9], in experiment [3], in experiment [5] and in [6] was “inactive” in each case. Moreover, in [14], the Potency was 33.9 µM (active).

For `O=C(CCS)OCC(COC(=O)CCS)(COC(=O)CCS)COC(=O)CCS`, the Potency entry in [12], in experiment [14], in [10], in [11], in experiment [4] and in experiment [5] was “inactive” throughout. The Potency entry in experiment [6] and in experiment [7] was “inactive” in each case.

On to `C=C(C)C(=O)OCCC(F)(F)C(F)(F)C(F)(F)C(F)(F)C(F)(F)C(F)(F)F`, for which the Potency result in experiment [12], in experiment [2], in experiment [14], in [10], in [11] and in [4] was “inactive” each time. For the same compound, the Potency entry in experiment [5] and in experiment [7] was “inactive” throughout.

With `CCN(CC)C(=O)/C(C#N)=C/c1cc(O)c(O)c([N+](=O)[O-])c1`, the Potency entry in experiment [1], in experiment [2], in experiment [9], in experiment [10], in experiment [5] and in experiment [6] was “inactive” each time. Further, the Potency in experiment [14] is 26.6 µM (active).

Consider `CCCCC[C@H](O)/C=C/[C@H]1[C@H](O)CC(=O)[C@@H]1C/C=C\CCCC(=O)O`, for which the Potency entry in [1], in experiment [2], in experiment [3], in experiment [14], in experiment [10] and in experiment [11] was “inactive” throughout. Further, the Potency result in experiment [4], in [5], in [6] and in [7] was “inactive” each time.

`O=c1[nH][nH]c(=O)c2cc([N+](=O)[O-])ccc12`: the Potency entry in experiment [12], in experiment [2], in [14], in [10], in [11] and in [4] was “inactive” throughout. For the same compound, the Potency entry in experiment [5] and in experiment [7] was “inactive” throughout.

Regarding `CC(C)(C)CCCCCCOC(=O)c1ccccc1C(=O)OCCCCCCC(C)(C)C`, the Potency entry in [1], in [2], in experiment [3], in experiment [14], in experiment [10] and in [11] was “inactive” in each case. The Potency result in experiment [4], in experiment [5], in experiment [6], in experiment [7] and in [8] was “inactive” throughout.

As to `CCC(=O)OCc1ccc(OC)cc1`, the Potency entry in experiment [1], in experiment [2], in experiment [9], in experiment [3], in [14] and in experiment [10] was “inactive” throughout. Further, the Potency result in experiment [4], in experiment [5] and in experiment [7] was “inactive” in each case.

For `COc1ccc(-n2nc(C(F)F)cc2-c2ccc(S(C)=O)cc2)cc1` (stereo not drawn), the Potency result in [1], in [2], in experiment [3], in experiment [14], in [10] and in [11] was “inactive” in each case. Moreover, the Potency entry in experiment [4] and in experiment [7] was “inactive” each time.

With `CCN(CC)CC(=O)Nc1c(C)cccc1C(=O)OC`, the Potency entry in experiment [12], in [2], in [14], in [10], in [4] and in experiment [5] was “inactive” each time. Besides, the Potency result in experiment [7] is “inactive”. Moreover, the Potency in experiment [6] was 23.7 µM (active).

Turning to `CCCC(=O)OC(=O)CCC`, the Potency result in [1], in [2], in experiment [9], in experiment [3], in [14] and in experiment [10] was “inactive” each time. Also, the Potency result in [11], in experiment [4], in experiment [5], in [6] and in experiment [7] was “inactive” throughout.

As for `COc1cc(NC(C)CCCN)c2ncccc2c1` (stereo not drawn), the Potency entry in experiment [1], in experiment [2], in experiment [3], in experiment [14], in experiment [10] and in experiment [11] was “inactive” in each case. In addition, the Potency result in experiment [4], in [5], in experiment [6] and in experiment [8] was “inactive” throughout.

For the compound `CCCCCCC(O)CCOC(C)=O` (stereo not drawn), the Potency entry in [12], in experiment [2], in experiment [14], in experiment [10], in experiment [11] and in experiment [4] was “inactive” each time. Besides, the Potency result in experiment [7], in experiment [13] and in experiment [8] was “inactive” in each case.

In the case of `COc1ccc(-c2cc(=S)ss2)cc1`, the Potency result in experiment [1], in [2], in experiment [9], in experiment [11], in experiment [4] and in experiment [5] was “inactive” in each case. Further, the Potency entry in experiment [7] is “inactive”. Besides, the Potency was 26.6 µM (active) in experiment [3], 15.5 µM (active) in experiment [10] and 23.7 µM (active) in [6].

Turning to `SCCc1cnccn1`, the Potency result in [12], in [2], in [14], in experiment [10], in experiment [11] and in experiment [4] was “inactive” throughout. The Potency entry in [5], in [6], in experiment [7], in [13] and in experiment [8] was “inactive” each time.

With `O=C(O)CNC(=O)c1ccccc1I`, the Potency entry in experiment [12], in experiment [2], in experiment [14], in experiment [10], in experiment [4] and in [5] was “inactive” each time. In experiment [7], the Potency result was “inactive”.

For `c1ccc2sc(SSc3nc4ccccc4s3)nc2c1`, the activation in experiment [12] was -16% [at 15.8 µM]. For the same compound, the results for the activity change, negative = cytotoxicity in experiment [2] and in experiment [4] were 0.484% [at 19 µM] and 11.8% [at 19 µM], respectively. The viability change, negative = cytotoxic in [14] is 0.18% [at 19 µM]; in experiment [11] it was 1.07% [at 19 µM]; in experiment [7] it was 10.2% [at 19 µM]. In addition, in experiment [10], the Potency was 10.7 µM (active). Further, the activity, negative = inhibition in experiment [5] is 80.4% [at 19 µM].

As to `CC(=O)C(=O)CC(C)C`, the Potency result in experiment [12], in [2], in experiment [10], in experiment [11], in [4] and in [7] was “inactive” throughout.

Turning to `Cc1ccc(Nc2c(F)cccc2Cl)c(CC(=O)O)c1`, the Potency entry in experiment [12], in [2], in [10], in experiment [11], in [4] and in experiment [5] was “inactive” throughout. Moreover, the Potency result in [6], in experiment [13] and in [8] was “inactive” each time.

Regarding `CC(C)c1ccc(C(=O)N=C(N)N)cc1S(C)(=O)=O`, the Potency result in experiment [1], in experiment [2], in [9], in experiment [3], in experiment [14] and in [10] was “inactive” each time. For the same compound, the Potency result in experiment [4], in experiment [5], in [6] and in experiment [7] was “inactive” each time.

Values taken from PubChem BioAssay (Tox21).
